Activity calls are given as the source filed them.
How the values were obtained:
[1] = system: Plasmodium falciparum Sir2 (PF13_0152, Sir2A); assay: Plasmodium falciparum Sir2A binding compounds – biochemical, small-molecule microarray, 635 nm fluorescence, primary screen (AID 1098); conditions: fluorescence 635 nm, higher = more signal;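 further: score merges spot fluorescence intensity with its signal-to-noise ratio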
[2] = probe aDKK1 binding to arrayed compounds – biochemical, biotinylated probe, 635/667 nm fluorescence, primary screen (AID 1099); conditions: small-molecule microarray, higher = more signal;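 further: score merges 667nm spot fluorescence with signal to noise across triplicate slides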
[3] = probe aCHRDL2 binding to arrayed compounds – biochemical, biotinylated probe, 635/667 nm fluorescence, primary screen (AID 1100); conditions: small-molecule microarray, higher = more signal
[4] = change in splice reporter luminescence, either direction, cell-based, HEK293, spliceosome inhibition project, primary screen (AID 1101); conditions: HEK293 splicing luciferase reporter, 24 h, higher = more signal, called active from +8 up or from −8 down;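 further: HEK293 cells carrying a splicing-competent luciferase reporter gene; test concentration not given here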
[5] = target: Fibroblast growth factor 10 (Homo sapiens) (UniProt O15520); assay: compounds binding fibroblast growth factor 10 – biochemical, small-molecule microarray, 635 nm fluorescence, primary screen (AID 1102); conditions: FGF10 binding, fluorescence 635 nm, higher = more signal
[6] = system: glycogen synthase kinase-3 (GSK3A per assay name; protocol says GSK3B); assay: compounds binding glycogen synthase kinase-3 – biochemical, small-molecule microarray, 635 nm fluorescence, GSK3A, primary screen (AID 1103); conditions: fluorescence 635 nm, higher = more signal; further: the record names both GSK3A and GSK3B
[7] = target: Epidermal growth factor receptor (Homo sapiens) (UniProt P00533); assay: compounds binding epidermal growth factor receptor – biochemical, small-molecule microarray, 635 nm fluorescence, primary screen (AID 1104); conditions: EGFR binding, higher = more signal;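 further: score merges 667 nm emission intensity with spot signal to noise over triplicate slides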
[8] = target: Follistatin-related protein 3 (Homo sapiens) (UniProt O95633); assay: compounds binding follistatin-related protein 3 – biochemical, small-molecule microarray, 635 nm fluorescence, primary screen (AID 1105); conditions: FSTL3 binding, higher = more signal;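 further: score merges emission near 667 nm and signal to noise per printed spot across three slides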
[9] = target: Dickkopf-related protein 1 (Homo sapiens) (UniProt O94907); assay: small molecules binding DKK1 protein – biochemical, small-molecule microarray, 635 nm fluorescence scan, primary screen (AID 1106); conditions: higher = more signal;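 further: score merges emission near 667 nm with signal to noise over three replicate slides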
[10] = system: Inhibin beta A chain (activin A); assay: small molecules binding activin A – biochemical, small-molecule microarray, 635 nm fluorescence scan, primary screen (AID 1107); conditions: INHBA, higher = more signal;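 further: mouse activin A protein probed at 4.33 µg/mL on printed slides; score merges bound-protein fluorescence near 667 nm with spot signal-to-noise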
[11] = system: Human papillomavirus type 1a protein E7 (residues 44-93); assay: small molecules binding HPV E7 44-93 – biochemical, small-molecule microarray, residues 44-93, 635 nm fluorescence, primary screen (AID 1108); conditions: fluorescence 635 nm, higher = more signal;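 further: E7 fragment applied at 1 µg/mL in TBST for 1 h at 4 C; score combines spot fluorescence with its signal to noise ratio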
[12] = hepatitis C replication reporter changes, two-sided – Huh7 cells, luciferase reporter, HCV replication inhibitor project, primary screen (AID 1109); conditions: Huh7 HCV replicon luciferase reporter, 48 h; higher = more signal;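 further: huh7 hepatoma cells harbouring a luciferase neomycin HCV replicon reporter; luciferase luminescence as measure of HCV replicon replication; test concentration not given here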
[13] = target: Left-right determination factor 2 (Homo sapiens) (UniProt O00292); assay: small molecules binding LEFTY2 protein – biochemical, small-molecule microarray, 635 nm fluorescence scan, primary screen (AID 1110); conditions: higher = more signal
[14] = target: Calmodulin-1 (Homo sapiens) (UniProt P0DP23); assay: small molecules binding calmodulin-1 with EGTA – biochemical, small-molecule microarray, Cy5-labelled CALM1, profiling panel (AID 1111); conditions: Cy5-CALM1 binding fluorescence, higher = more signal;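 further: labelled calmodulin applied in Tris saline Tween buffer holding calcium plus EGTA and DTT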
[15] = target: Calmodulin-1 (Homo sapiens) (UniProt P0DP23); assay: small molecules binding Ca-loaded calmodulin-1 – biochemical, small-molecule microarray, Cy5-labelled CALM1, plus calcium, artefact control for SMM control-protein annotation, profiling panel (AID 1112); conditions: Cy5-CALM1 binding fluorescence, higher = more signal;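 further: score merges spot fluorescence with signal to noise from triplicate slides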
[16] = probe aWnt5a binding to arrayed compounds – biochemical, biotinylated probe, 635/667 nm fluorescence, primary screen (AID 1113); conditions: small-molecule microarray, higher = more signal;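 further: score merges 667 nm fluorescence intensity with signal-to-noise per printed feature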
[17] = probe aShh binding to arrayed compounds – biochemical, biotinylated probe, 635/667 nm fluorescence, primary screen (AID 1114); conditions: small-molecule microarray, higher = more signal;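 further: probe is biotin-labelled aShh protein from a stem cell growth factor screen; measures binding of labelled protein to compounds printed on the slide; score merges feature fluorescence at 667 nm with signal-to-noise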
[18] = probe aNog binding to arrayed compounds – biochemical, biotinylated probe, 635/667 nm fluorescence, primary screen (AID 1115); conditions: small-molecule microarray, higher = more signal;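 further: probe is biotinylated aNog protein used at 0.15 µg/mL for 1 h at 4 C; z-score combines 667 nm fluorescence of each spot with its signal to noise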
[19] = target: Torsin-1A-interacting protein 1 (Homo sapiens) (UniProt Q5JTV8); assay: compound microarray binding of lysate hLAP1 – cell lysate, small-molecule microarray, COS7 lysate, 635/667 nm fluorescence, primary screen (AID 1116); conditions: 635 nm fluorescence, higher = more signal
[20] = target: Alpha-bungarotoxin (Bungarus multicinctus) (UniProt P60615); assay: compounds binding labelled alpha-BTX control protein – biochemical, small-molecule microarray, Alexa647 label, 635/667 nm fluorescence, artefact control for SMM control protein annotation, profiling panel (AID 1117); conditions: alpha-BTX-A647 binding fluorescence, higher = more signal
Sequence of Alpha-bungarotoxin (Bungarus multicinctus) (P60615 whole entry, looked up): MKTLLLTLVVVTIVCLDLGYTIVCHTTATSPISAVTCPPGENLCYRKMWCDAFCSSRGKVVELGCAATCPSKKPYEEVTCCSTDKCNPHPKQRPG

Sequence of Follistatin-related protein 3 (Homo sapiens) (O95633 whole entry, looked up): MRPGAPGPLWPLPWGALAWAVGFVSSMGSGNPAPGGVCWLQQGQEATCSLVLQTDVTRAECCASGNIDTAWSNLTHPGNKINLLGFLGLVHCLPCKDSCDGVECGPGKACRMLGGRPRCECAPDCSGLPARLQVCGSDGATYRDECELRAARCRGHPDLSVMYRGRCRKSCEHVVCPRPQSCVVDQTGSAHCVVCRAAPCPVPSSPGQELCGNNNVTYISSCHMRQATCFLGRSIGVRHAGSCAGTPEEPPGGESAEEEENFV
Sequence of Fibroblast growth factor 10 (Homo sapiens) (O15520 whole entry, looked up): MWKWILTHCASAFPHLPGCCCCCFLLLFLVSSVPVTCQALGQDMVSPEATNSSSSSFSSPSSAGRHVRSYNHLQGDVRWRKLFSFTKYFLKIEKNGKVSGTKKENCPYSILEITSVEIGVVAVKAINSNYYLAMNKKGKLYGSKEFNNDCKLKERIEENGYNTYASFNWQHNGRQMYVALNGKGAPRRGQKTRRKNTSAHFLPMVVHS
Sequence of Dickkopf-related protein 1 (Homo sapiens) (O94907 whole entry, looked up): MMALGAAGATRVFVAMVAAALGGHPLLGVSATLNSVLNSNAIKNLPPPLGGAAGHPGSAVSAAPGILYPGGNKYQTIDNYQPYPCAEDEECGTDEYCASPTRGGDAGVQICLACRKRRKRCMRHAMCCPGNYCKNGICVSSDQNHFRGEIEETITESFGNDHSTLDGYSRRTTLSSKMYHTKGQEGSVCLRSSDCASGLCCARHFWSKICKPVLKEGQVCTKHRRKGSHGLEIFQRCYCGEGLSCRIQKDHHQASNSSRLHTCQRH
Sequence of Epidermal growth factor receptor (Homo sapiens) (P00533 whole entry, looked up): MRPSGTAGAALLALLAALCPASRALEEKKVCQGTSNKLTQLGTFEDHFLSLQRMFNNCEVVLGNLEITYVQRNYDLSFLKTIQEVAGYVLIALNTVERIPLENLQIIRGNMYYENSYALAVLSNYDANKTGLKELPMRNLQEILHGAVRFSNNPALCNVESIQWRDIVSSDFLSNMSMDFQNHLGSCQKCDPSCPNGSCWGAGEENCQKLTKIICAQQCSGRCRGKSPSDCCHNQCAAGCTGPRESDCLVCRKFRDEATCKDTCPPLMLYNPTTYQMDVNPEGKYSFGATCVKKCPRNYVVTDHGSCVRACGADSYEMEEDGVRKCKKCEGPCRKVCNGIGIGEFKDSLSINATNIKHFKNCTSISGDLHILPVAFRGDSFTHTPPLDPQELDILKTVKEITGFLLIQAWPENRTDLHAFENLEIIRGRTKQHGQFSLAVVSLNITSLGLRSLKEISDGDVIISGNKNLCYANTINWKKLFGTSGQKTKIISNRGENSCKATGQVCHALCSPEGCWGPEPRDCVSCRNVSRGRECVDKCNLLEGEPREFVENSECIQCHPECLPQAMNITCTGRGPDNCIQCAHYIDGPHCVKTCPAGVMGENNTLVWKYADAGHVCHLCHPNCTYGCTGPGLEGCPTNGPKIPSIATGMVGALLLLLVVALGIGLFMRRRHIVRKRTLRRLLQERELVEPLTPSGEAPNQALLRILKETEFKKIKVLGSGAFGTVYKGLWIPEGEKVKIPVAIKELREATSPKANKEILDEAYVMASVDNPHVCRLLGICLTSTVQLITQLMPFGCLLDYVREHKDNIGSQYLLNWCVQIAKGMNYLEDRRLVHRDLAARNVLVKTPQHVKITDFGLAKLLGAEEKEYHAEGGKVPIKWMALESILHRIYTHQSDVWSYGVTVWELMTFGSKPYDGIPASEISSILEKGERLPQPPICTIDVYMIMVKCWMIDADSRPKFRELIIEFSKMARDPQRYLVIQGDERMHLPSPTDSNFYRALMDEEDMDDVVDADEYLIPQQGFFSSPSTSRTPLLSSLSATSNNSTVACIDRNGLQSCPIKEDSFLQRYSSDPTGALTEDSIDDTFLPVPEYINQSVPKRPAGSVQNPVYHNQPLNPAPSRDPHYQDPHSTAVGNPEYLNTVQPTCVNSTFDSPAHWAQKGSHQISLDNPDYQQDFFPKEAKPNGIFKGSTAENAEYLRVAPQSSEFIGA
Sequence of Left-right determination factor 2 (Homo sapiens) (O00292 whole entry, looked up): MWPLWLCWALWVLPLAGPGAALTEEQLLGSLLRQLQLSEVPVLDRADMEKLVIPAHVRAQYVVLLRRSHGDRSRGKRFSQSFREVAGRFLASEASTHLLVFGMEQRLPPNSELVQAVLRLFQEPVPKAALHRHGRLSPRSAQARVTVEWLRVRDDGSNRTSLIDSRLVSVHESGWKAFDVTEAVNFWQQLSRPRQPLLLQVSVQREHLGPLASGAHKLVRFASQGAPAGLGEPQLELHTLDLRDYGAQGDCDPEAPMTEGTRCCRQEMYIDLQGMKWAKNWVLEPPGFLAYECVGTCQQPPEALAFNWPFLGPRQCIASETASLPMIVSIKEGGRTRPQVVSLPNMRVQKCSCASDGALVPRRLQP
Sequence of Torsin-1A-interacting protein 1 (Homo sapiens) (Q5JTV8 whole entry, looked up): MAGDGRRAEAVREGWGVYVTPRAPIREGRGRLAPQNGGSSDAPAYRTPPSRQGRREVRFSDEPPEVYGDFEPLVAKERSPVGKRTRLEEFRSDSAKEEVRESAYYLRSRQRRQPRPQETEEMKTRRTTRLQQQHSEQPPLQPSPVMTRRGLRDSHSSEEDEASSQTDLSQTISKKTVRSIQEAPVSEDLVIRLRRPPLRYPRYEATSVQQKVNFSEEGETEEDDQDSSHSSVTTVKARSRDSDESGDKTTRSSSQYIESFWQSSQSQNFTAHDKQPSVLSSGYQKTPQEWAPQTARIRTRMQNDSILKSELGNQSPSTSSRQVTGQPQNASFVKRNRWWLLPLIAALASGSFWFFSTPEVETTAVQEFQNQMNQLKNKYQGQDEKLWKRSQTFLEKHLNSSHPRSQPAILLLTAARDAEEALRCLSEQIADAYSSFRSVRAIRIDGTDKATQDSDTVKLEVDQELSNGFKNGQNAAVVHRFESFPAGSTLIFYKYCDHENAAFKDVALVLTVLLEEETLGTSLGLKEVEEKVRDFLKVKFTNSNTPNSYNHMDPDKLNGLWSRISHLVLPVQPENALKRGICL

Compound | composite z-score [1] | composite z-score [2] | composite z-score [3] | z-score [4] | composite z-score [5] | composite z-score [6] | composite z-score [7] | composite z-score [8] | composite z-score [9] | composite z-score [10] | composite z-score [11] | z-score [12] | composite z-score [13] | composite z-score [14] | composite z-score [15] | composite z-score [16] | composite z-score [17] | composite z-score [18] | composite z-score [19] | composite z-score [20]
NC(=O)NCC#Cc1ccc2c(c1)[C@]1(C(=O)N2)[C@H](c2ccccc2OCCO)N2[C@H](c3ccccc3)[C@H](c3ccccc3)OC(=O)[C@H]2[C@@H]1C(=O)N1CCN(c2ncccn2)CC1 | 0.722 | 0.0815 | 0.542 | 0.222 (inactive) | 0.651 | 0.814 | 0.251 | 0.844 | 0.133 | 1.25 | 1.4 | -0.729 | 0.235 | 0.427 | 0.263 | -0.124 | 0.399 | -0.582 | 1.04 | 0.959
COCCOC(=O)N1C(=O)[C@@]2(c3cc(C#CC4(O)CCCCCC4)ccc31)[C@H](C(=O)N1CCCCCCC1)[C@H]1C(=O)O[C@H](c3ccccc3)[C@H](c3ccccc3)N1[C@@H]2c1ccc(O)cc1 | 1.26 | 2.22 | 1.55 | -0.0148 (inactive) | 0.808 | 1.11 | 0.251 | 1.34 | 0.716 | 1.89 | 0.554 | -0.937 | 0.333 | 1.31 | 0.639 | 0.629 | 1.9 | 2.13 | 3.24 | 1.73
COc1ccc(C(=O)Nc2ccc(CN3C(=O)[C@]4(O[C@H](CCn5cc(CCO)nn5)[C@@H]([Si](C)(C)c5ccc(OC)cc5)[C@@H]4C)c4ccccc43)cc2)cc1 | 0.814 | 0.3 | 0.589 | 5.66 (inactive) | 0.898 | 1.03 | 0.958 | -0.106 | -0.0456 | 1.11 | 1.05 | -5.06 | 0.465 | 0.62 | -0.0683 | 0.0857 | 0.199 | -0.363 | 0.793 | 1.31
COc1ccc(-c2cc3c(c(-c4ccccc4)n2)[Si](C(C)C)(C(C)C)O[C@H]3c2ccccc2)cn1 | -0.309 | -0.0513 | -0.131 | 0.96 (inactive) | 0.22 | 0.176 | 0.0928 | 0.352 | 0.0263 | 0.605 | 0.656 | -1.4 | -0.152 | 0.136 | -0.265 | -0.0512 | -0.0626 | -0.216 | -0.126 | 0.599
CCCC/C=C/[C@H]([C@@H](O)Cc1ccccc1)N(CC#Cc1ccccc1)Cc1ccccc1Br | -0.488 | 0.113 | 1.26 | -0.669 (inactive) | -1.47 | -0.749 | -1.77 | -1.55 | -2.53 | 0.109 | -0.373 | -1.29 | -1.81 | -0.269 | 0.74 | -0.166 | -0.366 | -0.132 | -0.356 | -0.647
CO[C@H]1COC(=O)CC=C[C@H](C)[C@@H](OC)COC(=O)CC=C[C@@H]1C | 0.697 | -0.546 | -1.11 | -1.06 (inactive) | 0.597 | 0.309 | 0.751 | 0.522 | 0.991 | 0.716 | -0.366 | -0.0985 | 0.724 | -1.61 | -1.87 | -0.181 | 0.126 | -0.63 | -0.0807 | -0.86
CCC1=C2CN(Cc3ccccc3Br)[C@@H]([C@@H](O)Cc3ccccc3)C2C=CCC1 (stereo not given in full) | 0.124 | -0.0181 | -0.311 | -2.14 (inactive) | 0.597 | 0.6 | 0.164 | 0.961 | 0.513 | 0.677 | 1.38 | -2.97 | 0.473 | 0.417 | -0.419 | -0.148 | -0.0709 | -0.278 | -0.131 | 0.616
CCCC[C@H]1OB(O)C[C@H]2C1=C(COC)C[C@H]1C(=O)N(Cc3ccccc3)C(=O)[C@H]12 | -0.0105 | 0.0752 | -0.0346 | -1.27 (inactive) | 0.78 | 0.261 | 0.013 | 1.1 | 0.0988 | 0.223 | -0.0721 | 0.202 | 0.313 | 0.188 | -0.0421 | -0.0327 | -0.0904 | 0.0649 | 0.25 | 0.526
O=C1O[C@H](c2ccccc2)[C@H](c2ccccc2)N2[C@H]1[C@@H](C(=O)NC[C@H](O)c1ccccc1)[C@]1(C(=O)Nc3ccc(C#CC4(O)CCCCCC4)cc31)[C@H]2c1ccc(OCCO)cc1 | 1.03 | 0.539 | 0.713 | -0.717 (inactive) | 0.599 | 0.563 | 0.0371 | 0.411 | 0.0407 | 0.0385 | 1.27 | -2.41 | -0.12 | 0.67 | 0.623 | -0.0276 | -0.106 | 0.319 | 0.933 | 1.41
COC(=O)[C@@]1(Cc2ccc(OC)cc2)[C@H]2c3cc(C(=O)N(C)C)n(Cc4ccc(C)c(F)c4F)c3C[C@H]2CN1C(=O)c1ccccc1 | 0.274 | 0.627 | 0.993 | -1.25 (inactive) | 0.0253 | -0.109 | -0.902 | 0.0502 | -1.11 | 0.781 | 0.723 | -1.35 | -0.841 | 1.52 | 1.21 | 0.148 | 0.575 | 1.09 | 0.232 | 0.644
C[C@]1(C(=O)NCCN2CCOCC2)c2ccccc2C(=O)N(Cc2ccccc2)[C@H]1c1ccc(CO)cc1 | 1.59 | -0.082 | 0.606 | -0.675 (inactive) | -0.632 | -0.748 | -0.491 | -0.824 | -0.396 | 0.519 | -0.474 | -0.326 | -1.01 | -0.193 | 0.349 | 0.763 | 0.163 | -0.195 | -0.705 | 0.0519
